We go through 15 compounds from PubChem BioAssay (Tox21).

The nature of the assay: Nuclear factor erythroid 2-related factor 2/antioxidant responsive element (Nrf2/ARE) small molecule agonists: luciferase reporter gene qHTS assay in human keratinocytes (AID 1919969). Also: nearly all actives have a fitted effect of over 35% in size. In general terms: A reporter such as luciferase makes a cellular process visible.

Records with an inconclusive call do not appear. Where a call stands in place of a potency, no number is given. Active and inactive are the calls of the source. Calls follow the shape of the full dose curve.
Potency is read from the fitted curve at half-maximal effect.

Regarding `CC(C)(C)c1n[nH]c(=S)n(N)c1=O`, the Potency entry is “inactive”.

With `CCc1cc(S(=O)(=O)O)c2cc(C(C)C)cccc1-2`, the Potency result was “inactive”.

As to `O=C(O)C1(C(=O)O)CCC1.[NH2-].[NH2-].[Pt+2]`, the Potency result was “inactive”.

As for `Fc1ccc([C@@H]2CCNC[C@H]2COc2ccc3c(c2)OCO3)cc1`, the Potency result is “inactive”.

Turning to `O=C1c2ccccc2C(=O)C1c1nc2ccccc2c(Br)c1O`, the Potency was 24.3 µM (active).

Regarding `CCCC(C)C`, the Potency result was “inactive”.

As to `CCC=O`, the Potency entry is “inactive”.

Regarding `CC(C)Cc1nccs1`, the Potency entry was “inactive”.

Consider `CN(C)CCCOC1(Cc2ccccc2)CCCCCC1`, for which the Potency entry was “inactive”.

As to `CCOC(C)=O`, the Potency result was “inactive”.

Turning to `OC1(c2ccc(Cl)c(C(F)(F)F)c2)CCN(CCCC(c2ccc(F)cc2)c2ccc(F)cc2)CC1`, the Potency entry is “inactive”.

Turning to `CCCCCCCCCCn1cc[n+](CCCCCCCCCC)c1C`, the Potency result was “inactive”.

As to `CC(C)(C)c1nnc(NS(=O)(=O)c2ccccc2)s1`, the Potency result is “inactive”.

For `CN1CCOC(c2ccccc2)c2ccccc2C1` (stereo not given), the Potency result is “inactive”.

Turning to `Cc1cc(=O)oc2cc(O[C@@H]3SC[C@@H](O)[C@H](O)[C@H]3O)ccc12`, the Potency result is “inactive”.
